Results from publication PMC5540273 (PLoS ONE, 2017).

Tests used:
Settings in all cases: concentration: 1 μM, replicates: in singlicate; n = 1
MET = system: MET
MINK = system: T1, MINK
T1 construct: gene MINK1

MKK7 = system: MKK7
MKNK1 = system: MKNK1
MKNK2 = system: MKNK2
MLCK = system: T2, MLCK
T2 construct: gene MYLK3

MLK1 = system: T3, MLK1
T3 construct: gene MAP3K9

MLK2 = system: MLK2
MLK3 = system: MLK3
MRCKA = system: MRCKA
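Also: KINOMEscan kinase panel screen.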

SMILES | %Inh (MET) [%] | %Inh (MINK) [%] | %Inh (MKK7) [%] | %Inh (MKNK1) [%] | %Inh (MKNK2) [%] | %Inh (MLCK) [%] | %Inh (MLK1) [%] | %Inh (MLK2) [%] | %Inh (MLK3) [%] | %Inh (MRCKA) [%]
O=C1NC(=O)C(c2ccccc2)=C1Nc1cccc(O)c1 [SB-390534] | 0 | 22 | 0 | 0 | 21 | 0 | 0 | 0 | 6 | 0
Nc1nc(N)c2nc(-c3ccccc3)[nH]c2n1 [SKF-12778] | 0 | 0 | 29 | 0 | 1 | 0 | 40 | 66 | 40 | 15
CCn1c(-c2ccoc2)nc2cnccc21 [SB-733887] | 0 | 0 | 33 | 13 | 17 | 0 | 0 | 0 | 3 | 1
CCC(=O)c1c(-c2ccccc2)c2cc(Cl)ccc2c(=O)n1Cc1cc(S(C)(=O)=O)n(CCC(C)(C)O)n1 | 0 | 0 | 0 | 0 | 0 | 7 | 3 | 0 | 24 | 0
